# aDG glyco act: activators of alpha-DG glycosylation, primary screen, uHTS, Pro5-aDG cells, AlphaScreen; activation, % at 10 µM; AID 624168, 2012; alpha-DG glycosylation AlphaScreen (IIH6); 0% Pro5, 100% B10-LARGE cell signal; 360,000 tested, 0.22% active;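 active = activation of at least 8% versus controls, or a plate z-score of at least 8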;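 note: Pro5 are CHO cells carrying HIG-tagged alpha-DG that lacks glycosylation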
# rCAG RNA binder: binders of r(CAG) RNA repeats, primary screen, biochemical, fluorescence | r(CAG) RNA repeat, TO-PRO-1 dye displacement fluorescence | inhibition, % at 3 µM | 370,000 tested, 1.3% active;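 active = inhibition above the plate cutoff, the mean of all test compounds on that plate plus 3 SD, cut at about 35% in these data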;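 note: 0% = DMSO alone and 100% = 100 µM mitoxantrone as full dye displacement; higher means more dye released from RNA so lower well fluorescence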
# APOBEC3A inh: APOBEC3A ssDNA deaminase inhibitors, primary screen, selectivity assay for APOBEC3G inhibitor project, biochemical, FAM/TAMRA oligo cleavage fluorescence; DNA dC->dU-editing enzyme APOBEC-3A (Homo sapiens), P31941; recombinant A3A, FAM/TAMRA ssDNA deamination fluorescence; inhibition, % at 20 µM; 330,000 tested, 0.41% active; AID 493011, 2011;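 active = at least 40% inhibition at 20 µM here, with at most 30% in a related deaminase screen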;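 note: plate controls were A3A with DMSO for no effect and wells lacking A3A enzyme for full effect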
# Target sequence (P31941 whole entry, looked up): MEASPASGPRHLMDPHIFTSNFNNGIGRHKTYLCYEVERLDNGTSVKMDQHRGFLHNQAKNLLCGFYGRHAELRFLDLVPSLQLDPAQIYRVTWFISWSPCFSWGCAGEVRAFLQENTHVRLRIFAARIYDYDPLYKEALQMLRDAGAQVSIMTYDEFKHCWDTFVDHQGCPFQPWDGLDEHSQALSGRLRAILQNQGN
# ALR inh: inhibitors of human ALR sulfhydryl oxidase, primary screen, biochemical, H2O2 detection, HRP-luminol luminescence, single point | purified ALR, DTT oxidation | inhibition, % (test concentration not listed) | 290,000 tested, 3.8% active | AID 485317, 2010;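 active = mean replicate inhibition above about 79%, with every replicate also reaching it, limit read from the data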
# APOBEC3G inh: APOBEC3G DNA deaminase inhibitors, primary screen, biochemical, fluorescence, single-stranded DNA substrate, uHTS; inhibition, % at 20 µM; 330,000 tested, 0.28% active; AID 493012, 2011; DNA dC->dU-editing enzyme APOBEC-3G (Homo sapiens), Q9HC16; recombinant A3G, ssDNA deamination FAM/TAMRA fluorescence;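 active = inhibition of at least 40% at 20 µM, with no more than 30% in the related APOBEC3A deaminase screen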;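 note: plate controls were DMSO wells with A3G for no effect and wells lacking A3G enzyme for full effect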
# PHOSPHO1 inh: PubChem AID 1565; recombinant PHOSPHO1, absorbance phosphatase assay; inhibition, % at 13.3 µM; 290,000 tested, 1.1% active; Phosphoethanolamine/phosphocholine phosphatase (Homo sapiens), Q8TCT1; in the data active = inhibition above about 60%
# Target sequence (Q8TCT1 whole entry, looked up): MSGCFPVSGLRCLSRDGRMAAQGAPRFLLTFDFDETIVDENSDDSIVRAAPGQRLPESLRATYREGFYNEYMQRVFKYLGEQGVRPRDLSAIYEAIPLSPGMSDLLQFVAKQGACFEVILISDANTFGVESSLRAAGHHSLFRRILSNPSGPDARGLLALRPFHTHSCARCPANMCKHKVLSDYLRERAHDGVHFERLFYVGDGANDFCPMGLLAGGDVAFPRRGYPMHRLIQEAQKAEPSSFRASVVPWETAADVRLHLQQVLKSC
# An asterisk follows results filed as active; . = not tested or not shown. The list is not random: actives were taken first. Their share in the collection is about 5.4%.
SMILES,aDG glyco act,rCAG RNA binder,APOBEC3A inh,ALR inh,APOBEC3G inh,PHOSPHO1 inh
CCOc1ccccc1N1CCN(C(=O)C(F)(F)F)CC1,0,.,1,22,-2,9
C/C(=N\NC(=O)c1ccncc1)c1ccc(N(C)C)cc1,0,-1,-2,91*,19,12
CN(C)c1ccc(/C=N/NC(=O)C(=O)N2CCCCCC2)cc1,0,-2,1,99*,-9,22
CCCCNC(=O)c1onc(CCl)c1C(=O)OC,0,-3,6,97*,-5,35
CS(=O)(=O)N(CC(=O)NCc1ccccn1)Cc1ccc(Cl)cc1,2,-4,4,99*,0,1
CC(C)CNc1cccc2c1S(=O)(=O)N(Cc1cn(Cc3cccc(C(F)(F)F)c3)nn1)Cc1ccccc1O2,.,8,.,.,.,.
Cc1ccccc1-n1c(SCC(=O)O)nc2sc3c(c2c1=O)CCCC3,0,10,-6,3,-13,47
CC(=O)Nc1nc2ncccn2c1-c1ccccc1,.,1,.,.,.,.
C/C(=N\Nc1nc2ccccc2[nH]1)c1ccc(Cl)s1,1,4,0,99*,1,23
O=C(Cn1cnc2sc3c(c2c1=O)CCCC3)NCC(=O)Nc1ccccc1F,0,0,-1,-5,-3,26
CC(=O)Nc1ccc(S(=O)(=O)NNc2ccc([N+](=O)[O-])cc2)cc1,0,6,-3,98*,19,.
O=C(CCn1cnc2ccccc21)N/N=C/c1ccc(O)cc1,0,-1,-2,99*,-6,-17
O=C1/C(=C/c2ccncc2)SC(=S)N1Nc1ccccc1,0,13,1,99*,-6,27
COc1cc(C2C(C#N)=C(N)Oc3n[nH]c(-c4cccs4)c32)cc(OC)c1O (configuration not stated),0,2,5,89*,3,30
CCN1CCSc2ccc(C(=O)NCc3cccc(F)c3)cc21,4,6,-2,99*,-3,23
Cc1csc(NC(=O)CSc2ncnc3c2cnn3-c2ccccc2Cl)n1,0,.,5,99*,-1,-24
O=C(CCCn1c(=S)[nH]c2cc3c(cc2c1=O)OCO3)N1CCc2ccccc2C1,0,2,-2,-1,-2,-48
COc1cccc(N2CCN(C(=S)NCc3ccco3)CC2)c1,0,0,-7,87*,-5,-62
COc1ccc(CSC(=N)N)cc1[N+](=O)[O-],0,0,5,.,-1,16
CCOC(=O)CC[C@@]1(C(=O)OCC)C[C@@H](CC(=O)N2CCCC2)C(=O)N2CCCC=C21,.,1,.,.,.,.
O=C(c1ccnc(Cl)c1)N1CCCC(Nc2ccc(F)cc2)C1 (configuration not stated),0,-5,-1,29,-2,5
CN1c2cccc3cccc(c23)N(C)C1(C)C,0,3,-1,87*,2,15
CCN1C(=S)SC(=O)C1=C1C=C(C)N(Cc2ccco2)C(C)=C1,2,4,1,99*,-2,66*
Clc1ccc(/C=N/Nc2ncnc3nc[nH]c23)cc1,0,3,3,93*,-6,-6
C=C(C)Cn1c(SCC(=O)NN=Cc2c(O)ccc3ccccc23)nnc1-c1ccc(Br)cc1,.,15,.,.,.,.
SMILES,aDG glyco act,rCAG RNA binder,APOBEC3A inh,ALR inh,APOBEC3G inh,PHOSPHO1 inh
COc1ccc2nc(NCc3ccccc3)[nH]c2c1,0,6,0,95*,-8,15
CC(=O)Nc1ccc(C(=O)CSc2nccc(=O)[nH]2)cc1,0,-1,0,99*,-4,-18
CCOC(=O)[C@@]12CN(C(=O)OC(C)(C)C)CC=C1N(Cc1ccc(OC)cc1)C(=O)[C@H]2CC(=O)NCc1ccc(C)o1,.,6,.,.,.,.
CCn1c(=S)[nH]c2scc(-c3cccs3)c2c1=O,0,7,.,.,.,-75
O=C(N(c1ccccc1)c1ccccc1)N(c1ccccc1)c1ccccc1,0,-2,-3,-2,-11,39
Cc1ccc(C)c(NC(=O)c2cnccn2)c1,0,4,0,-9,1,39
COC(=O)[C@]12C[C@H](CC(=O)N3CCN(C(=O)C4CC4)CC3)C(=O)N(CCC3=CCCCC3)C1=C[C@H](COCc1ccccc1)O[C@@H]2C,.,3,.,.,.,.
CC(C)CCOc1ccccc1C(N)=O,0,-3,-6,.,-7,47
CCC(C)Sc1ccc(-c2nc3cc(C)ccn3c2NC2CCCCC2)cc1 (configuration not stated),5,-12,-1,.,-6,.
Oc1[nH]c2ccc(Br)cc2c1N=NC(=S)N1CCOCC1,0,26,-7,99*,23,92*
S=c1[nH]nc(COc2ccccc2)n1C1CCCCC1,0,-2,-8,15,13,66*
CCCOc1ccc(-c2cnc(N)s2)cc1,0,2,-5,98*,-7,47
Cc1cccc(C)c1NC(=O)C(c1ccncc1)n1c(=O)c(-c2cc3ccccc3[nH]2)nc2ccccc21 (configuration not stated),1,15,.,.,.,.
CCc1nnc(NC(=O)CSc2nnc(Cc3cc(=O)[nH]c(=O)[nH]3)n2-c2ccc(OC)cc2)s1,0,4,2,-5,6,8
CC(=O)Cc1nsc(NC(=O)c2ccc(COc3ccccc3)o2)n1,1,7,1,98*,0,-12
Cc1c([N+](=O)[O-])c(C(=O)Sc2ccc(Br)cc2)nn1C,0,-1,-4,99*,-9,34
FC(F)(F)c1ccccc1Cc1c(-c2ccccc2)nc2ccc(Cl)cn12,0,17,.,.,.,.
C=CCn1c(=NC(=O)CN2C(=O)CCC2=O)sc2cc(S(N)(=O)=O)ccc21,0,12,-6,98*,-4,-56
N#C/C(=C\c1ccc(O)c(O)c1)C(=O)N1CCCC1,1,1,0,100*,2,12
O=C(NNC(=S)NC(=O)c1ccccc1Cl)c1cccc([N+](=O)[O-])c1,0,5,-3,97*,-3,14
CC1(C)C=Cc2c(c3c(c4c(=O)c(-c5ccc(O)cc5)coc24)OC(C)(C)CC3)O1,0,7,4,.,-6,-94
Cc1cccc(NC(=O)CSc2nc3[nH]c(=O)cc(O)c3s2)c1,0,29,2,99*,-7,.
COc1c(O)c(O)c2oc(-c3ccccc3)cc(=O)c2c1OC,0,9,-1,51,-2,28
